Drawing on ChEMBL document CHEMBL1961873, “Compounds: GSK PKIS; Assays: Nanosyn kinase panel” (2012), this text covers inhibition for four compounds.

Test [1] has as its target Tyrosine-protein kinase SYK (Homo sapiens) (UniProt P43405). Conditions: at 1 µM.
For test [2], the target named is T1, Tyrosine-protein kinase Tec (Homo sapiens) (UniProt P42680).
T1 sequence (whole entry): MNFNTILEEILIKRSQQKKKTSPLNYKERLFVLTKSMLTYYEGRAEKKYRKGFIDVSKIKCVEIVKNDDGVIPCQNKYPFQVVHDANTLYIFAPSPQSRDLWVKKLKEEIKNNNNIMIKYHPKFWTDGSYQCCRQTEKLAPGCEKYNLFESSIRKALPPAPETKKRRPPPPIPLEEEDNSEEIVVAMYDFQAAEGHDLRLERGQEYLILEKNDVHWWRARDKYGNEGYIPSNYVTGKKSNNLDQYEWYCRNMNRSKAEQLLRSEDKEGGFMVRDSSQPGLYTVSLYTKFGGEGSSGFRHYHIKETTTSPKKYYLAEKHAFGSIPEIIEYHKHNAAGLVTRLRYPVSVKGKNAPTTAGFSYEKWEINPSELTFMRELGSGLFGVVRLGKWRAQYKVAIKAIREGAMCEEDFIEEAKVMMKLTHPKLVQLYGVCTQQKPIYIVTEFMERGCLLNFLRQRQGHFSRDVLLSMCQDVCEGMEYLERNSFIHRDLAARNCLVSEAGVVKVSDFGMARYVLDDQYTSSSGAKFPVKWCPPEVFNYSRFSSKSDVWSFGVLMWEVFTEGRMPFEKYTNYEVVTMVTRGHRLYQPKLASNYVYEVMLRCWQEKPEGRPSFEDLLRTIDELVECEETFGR
Conditions: at 0.1 µM.

Test [3] concerns the target T1, Tyrosine-protein kinase Tec (Homo sapiens). Conditions: at 1 µM.
Test [4] addresses Angiopoietin-1 receptor (Homo sapiens) (UniProt Q02763). The following applies: at 0.1 µM.
For test [5] the target is unchanged. The following applies: at 1 µM.
Test [6] deals with T2, Non-receptor tyrosine-protein kinase TNK1 (Homo sapiens) (UniProt Q13470).
T2 sequence (whole entry): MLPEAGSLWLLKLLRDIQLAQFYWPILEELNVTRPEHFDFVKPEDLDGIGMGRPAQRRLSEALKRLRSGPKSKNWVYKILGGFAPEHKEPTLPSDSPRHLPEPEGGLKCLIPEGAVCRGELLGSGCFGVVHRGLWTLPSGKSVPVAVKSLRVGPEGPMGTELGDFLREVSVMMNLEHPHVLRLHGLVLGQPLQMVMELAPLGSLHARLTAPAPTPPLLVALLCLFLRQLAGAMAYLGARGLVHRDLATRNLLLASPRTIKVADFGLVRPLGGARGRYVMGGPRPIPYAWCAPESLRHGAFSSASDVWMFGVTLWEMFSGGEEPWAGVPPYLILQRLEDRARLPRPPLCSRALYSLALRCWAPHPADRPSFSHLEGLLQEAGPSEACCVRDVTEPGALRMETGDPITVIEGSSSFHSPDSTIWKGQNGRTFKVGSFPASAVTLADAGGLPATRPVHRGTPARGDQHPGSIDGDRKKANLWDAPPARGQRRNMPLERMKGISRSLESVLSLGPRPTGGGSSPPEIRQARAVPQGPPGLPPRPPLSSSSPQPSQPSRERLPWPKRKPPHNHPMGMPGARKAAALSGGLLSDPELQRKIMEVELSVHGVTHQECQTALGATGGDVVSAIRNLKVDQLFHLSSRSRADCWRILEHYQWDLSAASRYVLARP
The following applies: at 0.1 µM.

The target of test [7] is T2, Non-receptor tyrosine-protein kinase TNK1 (Homo sapiens). Conditions: at 1 µM.
In test [8] the target is Activated CDC42 kinase 1 (Homo sapiens) (UniProt Q07912). The following applies: at 0.1 µM.
Activated CDC42 kinase 1 (Homo sapiens), sequence (Q07912 whole entry, looked up): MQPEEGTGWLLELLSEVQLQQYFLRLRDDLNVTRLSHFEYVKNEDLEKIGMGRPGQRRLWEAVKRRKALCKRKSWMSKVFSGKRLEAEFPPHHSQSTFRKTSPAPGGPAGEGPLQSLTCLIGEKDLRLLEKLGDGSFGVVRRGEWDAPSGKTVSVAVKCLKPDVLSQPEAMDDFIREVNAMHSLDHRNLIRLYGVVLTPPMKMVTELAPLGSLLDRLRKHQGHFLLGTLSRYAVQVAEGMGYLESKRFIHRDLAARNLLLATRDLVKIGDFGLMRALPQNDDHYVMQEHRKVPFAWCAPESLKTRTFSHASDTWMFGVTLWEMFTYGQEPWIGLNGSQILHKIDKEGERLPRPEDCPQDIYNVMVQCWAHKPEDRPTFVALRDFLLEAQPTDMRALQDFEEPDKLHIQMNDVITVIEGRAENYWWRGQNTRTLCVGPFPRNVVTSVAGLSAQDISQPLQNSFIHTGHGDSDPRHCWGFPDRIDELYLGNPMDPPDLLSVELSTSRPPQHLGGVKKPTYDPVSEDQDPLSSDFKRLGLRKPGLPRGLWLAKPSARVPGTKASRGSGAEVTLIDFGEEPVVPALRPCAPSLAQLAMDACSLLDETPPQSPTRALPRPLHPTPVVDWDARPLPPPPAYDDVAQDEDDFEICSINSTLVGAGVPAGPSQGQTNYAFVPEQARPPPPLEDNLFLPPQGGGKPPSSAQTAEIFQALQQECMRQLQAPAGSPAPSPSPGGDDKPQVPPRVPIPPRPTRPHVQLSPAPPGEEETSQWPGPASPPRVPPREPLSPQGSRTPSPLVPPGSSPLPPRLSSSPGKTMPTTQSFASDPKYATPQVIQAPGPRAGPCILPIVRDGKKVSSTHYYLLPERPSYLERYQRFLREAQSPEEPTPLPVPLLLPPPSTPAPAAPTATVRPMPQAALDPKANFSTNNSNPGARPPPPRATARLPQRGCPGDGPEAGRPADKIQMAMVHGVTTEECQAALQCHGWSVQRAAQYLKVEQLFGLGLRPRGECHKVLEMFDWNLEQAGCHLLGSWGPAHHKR
Test [9] shares this target. Conditions: at 1 µM.
Test [10] addresses High affinity nerve growth factor receptor (Homo sapiens) (UniProt P04629). Conditions: at 0.1 µM.
For test [11] the target is unchanged. The following applies: at 1 µM.
Test [12] deals with BDNF/NT-3 growth factors receptor (Homo sapiens) (UniProt Q16620). Conditions: at 0.1 µM.
BDNF/NT-3 growth factors receptor (Homo sapiens), sequence (Q16620 32-822 limits assumed): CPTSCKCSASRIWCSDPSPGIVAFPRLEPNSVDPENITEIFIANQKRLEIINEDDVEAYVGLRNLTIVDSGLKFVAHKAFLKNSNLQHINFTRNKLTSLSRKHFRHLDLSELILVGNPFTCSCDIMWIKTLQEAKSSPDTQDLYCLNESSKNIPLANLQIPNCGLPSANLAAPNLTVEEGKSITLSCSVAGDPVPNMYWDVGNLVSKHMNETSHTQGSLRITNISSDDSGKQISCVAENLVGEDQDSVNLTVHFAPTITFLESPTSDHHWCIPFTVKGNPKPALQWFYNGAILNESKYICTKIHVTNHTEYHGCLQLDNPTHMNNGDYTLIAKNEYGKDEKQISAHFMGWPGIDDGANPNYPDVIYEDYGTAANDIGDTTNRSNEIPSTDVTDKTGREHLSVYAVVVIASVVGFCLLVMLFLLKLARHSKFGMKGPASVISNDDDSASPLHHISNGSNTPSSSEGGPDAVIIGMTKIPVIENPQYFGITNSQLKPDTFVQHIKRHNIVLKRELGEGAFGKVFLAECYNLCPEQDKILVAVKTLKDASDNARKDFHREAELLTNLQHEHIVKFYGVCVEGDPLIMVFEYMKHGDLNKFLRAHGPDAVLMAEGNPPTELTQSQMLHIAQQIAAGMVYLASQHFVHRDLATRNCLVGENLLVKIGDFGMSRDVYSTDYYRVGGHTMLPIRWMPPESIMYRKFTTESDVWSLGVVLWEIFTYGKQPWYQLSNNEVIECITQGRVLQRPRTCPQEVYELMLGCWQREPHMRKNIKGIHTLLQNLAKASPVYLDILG
For test [13] the target is unchanged. Conditions: at 1 µM.
The target in test [14] is NT-3 growth factor receptor (Homo sapiens) (UniProt Q16288). The following applies: at 0.1 µM.
Test [15] shares this target. Conditions: at 1 µM.
Test [16] addresses T3, Tyrosine-protein kinase TXK (Homo sapiens) (UniProt P42681).
T3 sequence (whole entry): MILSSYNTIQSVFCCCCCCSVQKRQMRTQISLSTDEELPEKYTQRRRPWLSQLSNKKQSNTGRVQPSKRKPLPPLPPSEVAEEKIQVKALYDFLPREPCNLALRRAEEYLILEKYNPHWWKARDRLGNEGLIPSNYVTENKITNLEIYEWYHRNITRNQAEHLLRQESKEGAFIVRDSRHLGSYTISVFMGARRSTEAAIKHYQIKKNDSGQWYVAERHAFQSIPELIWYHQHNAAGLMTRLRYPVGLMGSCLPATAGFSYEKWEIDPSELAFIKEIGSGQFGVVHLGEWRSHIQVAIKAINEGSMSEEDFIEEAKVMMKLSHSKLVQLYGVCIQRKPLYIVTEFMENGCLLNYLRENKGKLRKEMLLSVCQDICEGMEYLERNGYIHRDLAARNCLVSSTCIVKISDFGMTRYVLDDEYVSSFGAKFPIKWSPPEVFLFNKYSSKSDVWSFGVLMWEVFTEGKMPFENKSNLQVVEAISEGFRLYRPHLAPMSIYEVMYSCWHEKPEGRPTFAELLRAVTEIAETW
Conditions: at 0.1 µM.

Test [17] concerns the target T3, Tyrosine-protein kinase TXK (Homo sapiens). The following applies: at 1 µM.
In test [18] the target is Non-receptor tyrosine-protein kinase TYK2 (Homo sapiens) (UniProt P29597). The following applies: at 0.1 µM.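 Note: each value is a mean of the inhibition readings.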
Non-receptor tyrosine-protein kinase TYK2 (Homo sapiens), sequence (P29597 whole entry): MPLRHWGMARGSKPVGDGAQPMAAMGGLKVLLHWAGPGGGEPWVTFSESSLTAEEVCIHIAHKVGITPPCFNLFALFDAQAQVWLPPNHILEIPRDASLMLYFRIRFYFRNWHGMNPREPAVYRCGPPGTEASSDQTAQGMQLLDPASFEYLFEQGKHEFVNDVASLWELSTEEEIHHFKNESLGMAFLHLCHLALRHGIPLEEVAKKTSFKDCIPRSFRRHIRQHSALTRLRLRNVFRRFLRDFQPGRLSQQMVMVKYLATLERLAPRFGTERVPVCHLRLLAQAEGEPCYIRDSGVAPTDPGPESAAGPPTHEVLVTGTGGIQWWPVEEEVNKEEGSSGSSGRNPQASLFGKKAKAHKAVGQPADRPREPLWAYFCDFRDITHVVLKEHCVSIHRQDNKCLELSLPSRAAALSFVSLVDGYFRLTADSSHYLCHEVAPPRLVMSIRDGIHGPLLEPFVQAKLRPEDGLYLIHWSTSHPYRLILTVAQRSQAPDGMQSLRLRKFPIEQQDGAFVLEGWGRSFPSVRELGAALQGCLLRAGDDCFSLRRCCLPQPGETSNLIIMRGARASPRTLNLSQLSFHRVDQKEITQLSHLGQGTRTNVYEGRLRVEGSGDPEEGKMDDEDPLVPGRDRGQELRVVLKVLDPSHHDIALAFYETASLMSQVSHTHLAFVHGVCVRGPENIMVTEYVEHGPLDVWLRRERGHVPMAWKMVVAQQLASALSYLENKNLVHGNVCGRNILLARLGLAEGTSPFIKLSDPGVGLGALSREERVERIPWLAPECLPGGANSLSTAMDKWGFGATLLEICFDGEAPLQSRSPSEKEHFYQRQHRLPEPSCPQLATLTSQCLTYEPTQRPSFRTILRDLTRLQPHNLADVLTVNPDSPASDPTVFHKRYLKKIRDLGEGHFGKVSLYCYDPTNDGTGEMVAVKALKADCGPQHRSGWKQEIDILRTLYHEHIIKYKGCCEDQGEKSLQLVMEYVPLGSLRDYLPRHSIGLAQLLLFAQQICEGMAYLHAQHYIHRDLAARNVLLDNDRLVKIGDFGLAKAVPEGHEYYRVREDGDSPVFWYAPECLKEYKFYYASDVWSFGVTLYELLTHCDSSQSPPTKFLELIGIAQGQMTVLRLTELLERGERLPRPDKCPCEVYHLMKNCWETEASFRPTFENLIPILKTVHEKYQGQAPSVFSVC
The target in test [19] is T4, Dual specificity protein kinase TTK (Homo sapiens) (UniProt P33981).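 Note: reported figures are mean TTK inhibition at 1 µM.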
T4 sequence (whole entry): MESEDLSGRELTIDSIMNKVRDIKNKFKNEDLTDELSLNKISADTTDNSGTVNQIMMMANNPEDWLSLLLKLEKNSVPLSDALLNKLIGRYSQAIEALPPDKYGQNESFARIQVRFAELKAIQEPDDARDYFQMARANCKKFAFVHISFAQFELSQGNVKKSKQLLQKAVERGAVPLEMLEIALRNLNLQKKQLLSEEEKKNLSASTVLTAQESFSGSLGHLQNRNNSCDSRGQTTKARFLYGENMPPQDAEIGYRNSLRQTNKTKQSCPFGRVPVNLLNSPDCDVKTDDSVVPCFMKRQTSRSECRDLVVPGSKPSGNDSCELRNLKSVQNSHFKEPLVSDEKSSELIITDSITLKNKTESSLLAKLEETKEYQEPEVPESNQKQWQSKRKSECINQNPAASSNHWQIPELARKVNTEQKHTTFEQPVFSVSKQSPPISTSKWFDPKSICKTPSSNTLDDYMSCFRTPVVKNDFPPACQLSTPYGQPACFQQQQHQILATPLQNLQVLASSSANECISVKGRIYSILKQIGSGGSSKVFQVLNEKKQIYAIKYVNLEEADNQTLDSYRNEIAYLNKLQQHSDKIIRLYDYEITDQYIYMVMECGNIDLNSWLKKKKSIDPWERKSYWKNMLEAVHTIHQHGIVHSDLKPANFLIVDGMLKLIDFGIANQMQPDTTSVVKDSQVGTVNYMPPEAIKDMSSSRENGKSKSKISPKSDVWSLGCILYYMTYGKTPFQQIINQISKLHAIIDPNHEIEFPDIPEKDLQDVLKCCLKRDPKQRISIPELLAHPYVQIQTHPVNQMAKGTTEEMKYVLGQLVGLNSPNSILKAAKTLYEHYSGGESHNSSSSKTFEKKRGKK
Conditions: at 1 µM.

The target in test [20] is T5, Aurora kinase A (Homo sapiens) (UniProt O14965).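 Note: each reported value is a mean percent inhibition of Aurora-A.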
T5 sequence (whole entry): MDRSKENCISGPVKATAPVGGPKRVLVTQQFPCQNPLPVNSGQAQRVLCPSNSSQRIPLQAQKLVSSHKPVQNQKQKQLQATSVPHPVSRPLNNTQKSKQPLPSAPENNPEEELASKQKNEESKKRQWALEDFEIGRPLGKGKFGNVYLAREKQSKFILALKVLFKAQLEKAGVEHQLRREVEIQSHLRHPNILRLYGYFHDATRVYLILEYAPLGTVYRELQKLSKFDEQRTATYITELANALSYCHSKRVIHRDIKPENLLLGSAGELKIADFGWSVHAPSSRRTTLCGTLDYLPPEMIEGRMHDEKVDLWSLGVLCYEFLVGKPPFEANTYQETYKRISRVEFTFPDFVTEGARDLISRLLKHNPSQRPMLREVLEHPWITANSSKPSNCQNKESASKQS
Conditions: at 0.1 µM.

Angiopoietin-1 receptor (Homo sapiens), sequence (Q02763 whole entry): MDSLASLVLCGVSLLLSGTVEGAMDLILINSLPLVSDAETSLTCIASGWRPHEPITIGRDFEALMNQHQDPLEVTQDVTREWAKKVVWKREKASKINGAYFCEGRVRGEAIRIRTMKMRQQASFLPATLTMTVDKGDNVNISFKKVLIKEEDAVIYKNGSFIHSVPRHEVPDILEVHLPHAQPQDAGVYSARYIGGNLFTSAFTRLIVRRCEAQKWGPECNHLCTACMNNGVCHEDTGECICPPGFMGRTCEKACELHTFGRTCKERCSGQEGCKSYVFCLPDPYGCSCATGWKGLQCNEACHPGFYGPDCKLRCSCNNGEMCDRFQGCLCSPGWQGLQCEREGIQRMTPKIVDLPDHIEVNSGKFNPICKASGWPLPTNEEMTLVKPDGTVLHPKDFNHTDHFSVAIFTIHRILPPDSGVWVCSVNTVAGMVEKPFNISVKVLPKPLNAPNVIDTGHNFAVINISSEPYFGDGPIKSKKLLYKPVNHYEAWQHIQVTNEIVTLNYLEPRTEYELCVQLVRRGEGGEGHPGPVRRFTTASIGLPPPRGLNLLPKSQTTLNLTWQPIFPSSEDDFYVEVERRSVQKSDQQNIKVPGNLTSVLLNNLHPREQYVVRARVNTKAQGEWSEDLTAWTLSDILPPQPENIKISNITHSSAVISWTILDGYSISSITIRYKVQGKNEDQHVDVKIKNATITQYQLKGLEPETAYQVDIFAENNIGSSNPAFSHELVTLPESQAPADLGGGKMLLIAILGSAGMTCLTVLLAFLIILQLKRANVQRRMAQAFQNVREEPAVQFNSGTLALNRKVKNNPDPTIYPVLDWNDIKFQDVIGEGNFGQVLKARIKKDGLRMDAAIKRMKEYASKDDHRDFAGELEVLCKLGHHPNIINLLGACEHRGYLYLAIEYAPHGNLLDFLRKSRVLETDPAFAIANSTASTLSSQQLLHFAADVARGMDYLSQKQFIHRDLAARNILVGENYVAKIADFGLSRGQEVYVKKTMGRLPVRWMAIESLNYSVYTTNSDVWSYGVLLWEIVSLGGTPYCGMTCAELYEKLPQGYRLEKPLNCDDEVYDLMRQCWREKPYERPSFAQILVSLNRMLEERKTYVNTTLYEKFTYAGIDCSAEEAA
High affinity nerve growth factor receptor (Homo sapiens), sequence (P04629 33-796 limits assumed): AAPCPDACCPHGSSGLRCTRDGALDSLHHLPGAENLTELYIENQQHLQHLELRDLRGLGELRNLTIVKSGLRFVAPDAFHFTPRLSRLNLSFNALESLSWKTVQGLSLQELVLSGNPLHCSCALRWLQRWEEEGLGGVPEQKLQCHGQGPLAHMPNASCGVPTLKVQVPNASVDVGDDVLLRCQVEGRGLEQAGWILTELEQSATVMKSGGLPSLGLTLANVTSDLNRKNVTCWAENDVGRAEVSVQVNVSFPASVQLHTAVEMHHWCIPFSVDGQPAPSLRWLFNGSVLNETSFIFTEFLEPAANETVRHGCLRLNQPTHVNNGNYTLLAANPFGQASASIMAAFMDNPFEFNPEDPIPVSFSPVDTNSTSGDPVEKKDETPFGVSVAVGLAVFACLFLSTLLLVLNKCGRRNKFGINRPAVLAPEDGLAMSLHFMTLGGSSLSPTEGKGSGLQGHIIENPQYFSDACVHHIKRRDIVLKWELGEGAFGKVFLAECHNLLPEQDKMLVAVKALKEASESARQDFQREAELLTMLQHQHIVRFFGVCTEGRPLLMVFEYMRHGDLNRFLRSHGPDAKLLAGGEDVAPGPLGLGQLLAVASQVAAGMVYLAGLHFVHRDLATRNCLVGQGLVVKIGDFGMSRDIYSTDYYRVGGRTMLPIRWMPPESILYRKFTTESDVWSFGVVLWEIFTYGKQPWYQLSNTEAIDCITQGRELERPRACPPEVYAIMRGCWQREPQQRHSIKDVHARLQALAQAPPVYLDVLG

Broadly, the inhibition is the change of the read-out against control, counted positive when it falls. For the compound `Cc1ccc2c(-c3ccnc(Nc4ccc5c(c4)OCCO5)n3)c(-c3ccc(C(F)(F)F)cc3)nn2n1`, the inhibition was -4.13% in test [1]; -0.12% in test [2]; 3.34% in [3]; -0.68% in test [4]; 6.26% in [5]; -0.74% in [6]. Also, the inhibition was 2.22% in test [7]; -0.07% in test [8]; 0.6% in test [9]; -1.98% in test [10]; -4.22% in test [11]; -1.22% in test [12]. Moreover, the inhibition in test [13] is 0.09%; in test [14] it was 3.63%; in test [15] it was -0.97%; in test [16] it was -1.11%; in test [17], 2.6%; in test [18], -0.28%. The figures for the inhibition in test [19] and in test [20] were 4.26% and 3.93%, respectively.
With `CN(c1ccc(NC(=O)Nc2ccc(OC(F)(F)F)cc2)cc1)c1ccnc(Nc2cccc(S(N)(=O)=O)c2)n1`, the inhibition in test [2] was found to be 0.44%; in test [3], 7.04%; in test [4] it was 36%; in test [5], 79.2%; in test [6] it was 21.4%; in [7], 82.2%. In addition, the inhibition in test [8] amounted to 0.67%; in [9], 4.69%; in test [10], 30%; in [11] it was 90.5%; in test [12], 34.7%; in [13] it was 82.6%. The inhibition is 30.1% in test [14]; 87.1% in test [15]; -0.18% in test [16]; 8.63% in test [17]; -1.91% in test [18]; 6.4% in test [19]. For the same compound, the inhibition in test [20] was found to be 7.93%.
As for `COc1ccc2ncnc(Nc3ccc(OCc4ccccc4)cc3)c2c1`, the inhibition in test [1] was -1.05%; in test [2] it was 2.8%; in test [3], 4.49%; in test [4], 2.79%; in test [5], 5.45%; in test [6], 2.34%. For the same compound, the inhibition in test [7] turned out to be 12.3%; in test [8], 0.68%; in [9], 1.66%; in [10], 0.33%; in [11], 1.61%; in test [12], 2.59%. The inhibition is 2.63% in test [13]; -0.03% in test [14]; 0.85% in test [15]; 2.73% in test [16]; 3.98% in [17]; -2.4% in test [18]. Further, the inhibition amounted to 4.18% in test [19] and 1.97% in test [20].
In the case of `ON=C1CCc2cc(-c3nc(C4CCNCC4)[nH]c3-c3ccncc3)ccc21`, the inhibition in test [1] is 0.36%; in [2], 1.46%; in test [3] it was 2.88%; in [4] it was 1.37%; in [5], 1.77%; in test [6] it was -4.28%. The inhibition in [7] is -5.17%; in test [8] it was -0.93%; in test [9], -2.5%; in [10] it was -3.45%; in test [11] it was -1.26%; in [12] it was -0.05%. The inhibition is -1.18% in test [13]; -1.73% in test [14]; -0.26% in test [15]; 1.85% in test [16]; 2.25% in [17]; -1.08% in test [18]. Moreover, the inhibition in [19] was 2.17%; in test [20], -0.5%.
